# From PubChem BioAssay (NCATS)
# Inconclusive results are not listed. Unmarked numbers belong to inactive results. Calls of active or inactive are those of the source. Calls follow the shape of the dose curve; as a rule, active = well fitted cell-killing curve with a large enough effect; inconclusive = small, poorly fitted or top-dose-only effect, or effect the other way; inactive = no such curve, though single readings can be large or run the other way.
# Experiment: qHTS of pediatric cancer cell lines to identify multiple opportunities for drug repurposing: Confirmatory screen for Rh30 cells (AID 1347126); also: nearly all actives have a fitted effect of over 55% in size
# Conditions: Rh30 rhabdomyosarcoma cell viability; series mostly up to 45.9 µM; activity change, negative = cytotoxic: at the top concentration
# From the text: Drug repurposing or repositioning has been offered as a strategy for drug development in oncology programs. This approach has special potential for childhood cancers and other rare or orphan diseases, where the expected return on new drug development has been a disincentive to pharmaceuticals.
# In this project we exploit the poly-pharmacology of drugs to discover new indications via phenotypic screening of a panel of 19 well-characterized cell lines derived from solid tumors seen in children and adolescents. The goal is to identify approved drugs with previously unrecognized anticancer properties that has the potential to reveal new mechanisms and biological processes involved in carcinogenesis or drug resistance. We employed a titration-based paradigm (quantitative high-throughput screening or qHTS), where all compounds were tested at multiple concentrations for their effect on cell viability. Concentration-response curves (CRCs) were derived directly from the primary screen, and both potency and efficacy values were used to identify compounds with robust bioactivity profiles. We screened the NIH Chemical Genomics Center (NCGC) Pharmaceutical Collection (NPC) and Mechanism Interrogation Plate (MIPE) small molecule collections of approved and investigational compounds against these cell lines; and measured metabolically active cells after 48 hours of compound treatment as a proxy for cell viability.
# Assay Submitter: Nathalia J. Martinez, National Center for Advancing Translational Sciences, National Institutes of Health, Rockville, MD, USA; email: natalia.martinez@nih.gov
# [1] Shen, M et al. Quantitative high-throughput phenotypic screening of pediatric cancer cell lines identifies multiple opportunities for drug repurposing. Oncotarget 2017 Dec 19;9(4):4758-4772. PMID 29435139.
# The cells were obtained from University of North Carolina (UNC), Pediatric Preclinical Testing Program (PPT), and Coriell Institute (CI).
# qHTS cell viability assay:
# Cells were assayed in growth media at a density of 500-1,000 cells/well. Five microliters of cells were dispensed into 1,536-well, white, solid-bottom, TC-treated plates (Greiner Bio One) using a multidrop dispenser and incubated at 37 degrees C, 5% CO2, under a humidified atmosphere for 5 hours. Twenty-three nanoliters of compounds and controls (neutral control DMSO or positive control bortezomib at final concentration of 2.3 µM) were subsequently transferred by Kalypsys pintool. For primary screens, the MIPE collection was tested at 11-point dilutions (final concentrations range from 0.78 nM to 46 µM) and the NPC collection at 8-point dilutions (final concentrations range from 0.59 nM to 46 µM). Compounds tested in follow-up screens were assayed at 11-point dilutions. Cells were incubated for 48 hours, followed by addition of 3 µL of CellTiter-Glo (Promega). After a 15 min incubation at room temperature, samples were analyzed for luminescence intensity using a ViewLux High-throughput CCD imager equipped with clear filters.
# % is scaled to controls: 0 for no effect and ±100 for the full control effect; potency is read from the fitted curve at half-maximal effect.
Compound,Potency,"activity change, negative = cytotoxic"
Cc1nnc(C(C)C)n1C1C[C@H]2CC[C@@H](C1)N2CC[C@H](NC(=O)C1CCC(F)(F)CC1)c1ccccc1 (some centres not stated),9.27 µM (active),–
NC1=N[C@@]2(c3cc(NC(=O)c4ccc(F)cn4)ccc3F)COC[C@@H]2CS1,–,14.5%
COc1cc(N2CCC(N3CCN(C)CC3)CC2)ccc1Nc1ncc(Cl)c(Nc2ccccc2S(=O)(=O)C(C)C)n1,0.737 µM (active),–
CC(=O)Nc1ccc([C@H](C)C(=O)Nc2ncc(C(C)C)s2)cc1,2.08 µM (active),–
O=c1[nH]cnc2c1ncn2[C@H]1CC[C@@H](CO)O1,–,10.2%
CCOc1ccc(Nc2nc(-c3c(C)nc4ccccn34)cs2)cc1,–,-5.64%
CNC1CCC(N(Cc2cccc(-c3ccncc3)c2)C(=O)c2sc3c(F)ccc(F)c3c2Cl)CC1 (configuration not stated),23.3 µM (active),–
O=C1C(Cl)=C(NCCN2CCOCC2)C(=O)c2ncccc21,7.37 µM (active),–
CC1(C)O[C@H]2C[C@@H]3[C@H]4CCC5=CC(=O)C=C[C@]5(C)[C@@]4(F)[C@@H](O)C[C@]3(C)[C@]2(C(=O)CO)O1,–,2.46%
Nc1ncnc2c1ncn2[C@@H]1O[C@@H](CO)[C@H](O)[C@H]1O,–,2.17% [at 29.5 µM]
CO[C@H]1C[C@@H]2CC[C@@H](C)[C@@](O)(O2)C(=O)C(=O)N2CCCC[C@@H]2C(=O)O[C@H]([C@H](C)C[C@@H]2CC[C@H](OCCO)[C@H](OC)C2)CC(=O)[C@H](C)C=C(C)[C@@H](O)[C@@H](OC)C(=O)[C@H](C)C[C@H](C)C=CC=CC=C1C,–,-24.6%
COc1ccc(-c2coc3cc(O)cc(O)c3c2=O)cc1,–,-8.99%
NS(=O)(=O)c1cccc2c1C(=O)c1cccc(O)c1C2=O,2.93 µM (active),–
O=C1c2ccccc2-[n+]2ccc3c([nH]c4ccccc43)c21,2.93 µM (active),–
CC1(C)CCC[C@@]2(C)[C@@H]1CC[C@@]1(C)OC(=O)C[C@H]21,0.0185 µM (active),–
O=C(O)c1ccc(-c2c[nH]c3ncc(-c4ccccc4)cc23)cc1C1CCCC1,–,15.8%
CC(C)n1nc(-c2ccc3oc(N)nc3c2)c2c(N)ncnc21,0.293 µM (active),–
COc1cc2ncnc(Nc3ccc(F)c(Cl)c3)c2cc1OCCCN1CCOCC1,8.51 µM (active),–
CC(C)(C(=O)NCC(F)(F)C(F)(F)F)C(=O)N[C@@H]1C(=O)Nc2ccccc2-c2ccccc21,–,-3.16%

Compound,Potency,"activity change, negative = cytotoxic"
CCc1ccc(OCc2ccccc2C(=O)Nc2ccc3nc(C)cc(N)c3c2)cc1,–,4.53%
O=C(Nc1cccc(Br)c1)c1cccc(S(=O)(=O)N2CCCCCC2)c1,–,-16.9%
O=C1NC(=O)C(=Cc2ccc3c(c2)OC(F)(F)O3)S1,–,3.71%
CC1(C)CCC2=C(O1)c1ccccc1C(=O)C2=O,20.8 µM (active),–
CC1(C)S[C@H]2[C@H](NC(=O)[C@@H](N)c3ccc(O)cc3)C(=O)N2[C@@H]1C(=O)O,–,5.93%
CN[C@@H](C)C(=O)N[C@H]1CN(C(=O)CC(C)C)CC[C@H]2CC[C@@H](C(=O)NC(c3ccccc3)c3ccccc3)N2C1=O,–,15.6%
CO[C@H]1C[C@@H]2CC[C@@H](C)[C@@](O)(O2)C(=O)C(=O)N2CCCC[C@@H]2C(=O)O[C@H]([C@H](C)C[C@@H]2CC[C@H](OP(C)(C)=O)[C@H](OC)C2)CC(=O)[C@H](C)C=C(C)[C@@H](O)[C@@H](OC)C(=O)[C@H](C)C[C@H](C)C=CC=CC=C1C,18.5 µM (active),–
CC(=O)Oc1cc2c(s1)CCN(C(C(=O)C1CC1)c1ccccc1F)C2 (configuration not stated),2.93 µM (active),–
COc1ccc(-c2nc(N3CCOCC3)c3sc(CN(C)c4ncc(C(=O)NO)cn4)cc3n2)cn1,4.14 µM (active),–
N[C@@]1(C(=O)O)CS(=O)(=O)[C@H]2[C@H](C(=O)O)[C@H]21,–,16.1%
CO[C@H]1C=CC=C(C)C(=O)NC2=CC(=O)C(NCCN(C)C)=C(C[C@@H](C)C[C@H](OC)[C@@H](O)[C@@H](C)C=C(C)[C@@H]1OC(N)=O)C2=O,3.29 µM (active),–
CO[C@H]1C(=O)[C@]2(C)[C@@H](OC)C[C@H]3OC[C@@]3(OC(C)=O)[C@H]2[C@H](OC(=O)c2ccccc2)[C@]2(O)C[C@H](OC(=O)[C@H](O)[C@@H](NC(=O)OC(C)(C)C)c3ccccc3)C(C)=C1C2(C)C,–,-23.3%
CCCCCCCCCCCC1=C(O)C(=O)C=C(O)C1=O,–,8.83%
C=C1C(=O)[C@@]23C(CC[C@@H]1[C@H]2O)[C@@]12CO[C@]3(O)[C@@H](O)[C@@H]1C(C)(C)CC[C@@H]2O (some centres not stated),5.85 µM (active),–
OC[C@H]1O[C@@H](n2cnc3c2NC=NC[C@@H]3O)C[C@H]1O,–,24.4%
COc1ncc(-c2ccc3nccc(-c4ccnnc4)c3c2)cc1NS(=O)(=O)c1ccc(F)cc1F,0.0414 µM (active),–
CN(C)C1CCN(C(=O)c2ccc(NC(=O)Nc3nc(N4CCOCC4)nc(N4CCOCC4)n3)cc2)CC1,–,19.3%
CC1(C)CCC(CN2CCN(c3ccc(C(=O)NS(=O)(=O)c4ccc(NCC5CCOCC5)c([N+](=O)[O-])c4)c(Oc4cnc5[nH]ccc5c4)c3)CC2)=C(c2ccc(Cl)cc2)C1,–,-0.57%
